Records with an inconclusive call do not appear. Activity calls are given as the source filed them. Calls follow the shape of the dose curve; as a rule, active = well fitted curve in the direction sought with a large enough effect in the signal ratio in the repeat runs (not every such curve was filed as active); inconclusive = weak or mixed curves, or a change in a side signal; inactive = no such curve, though single readings can be large or run the other way; the % refers to the signal ratio.
Assay: qHTS assay to identify small molecule agonists of the NFkB signaling pathway (AID 1159509)
Conditions: NFkB-bla ME-180 cells, beta-lactamase FRET ratio, 5 h; series mostly up to 61 µM
Source text: National Center for Advancing Translational Sciences [NCATS]
NIH Chemical Genomics Center [NCGC]
U.S. Environmental Protection Agency [EPA]
National Institutes of Environmental Health Sciences [NIEHS]
National Toxicology Program [NTP]
U.S. Food and Drug Administration [FDA]
Transcription factors and their stimulated target gene expression play pivotal roles across many cellular processes including responses to environmental stimuli. Proper regulation of associated pathways is critical to maintain cell health and function. Constitutive activation of transcription factor pathways has been implicated in tumors as it may block cellular functions such as apoptosis and lead to invasion and metastasis. One important transcription factor that stimulates gene expression in response to cytokines, UV radiation, and other stimuli is nuclear factor-kappa B (NFkB). To measure activation of the NFkB pathway, the CellSensor NFkB-bla ME-180 cell line (Life Technologies, Carlsbad, CA) that stably expresses beta-lactamase reporter gene under the regulation of a NF-kB response element was used. This assay allows measurement of the NFkB pathway activity induced by compounds in a ME-180 cell line. This system quantitates NF-kB activity using a FRET-based assay system where beta-lactamase expression disrupts FRET, allowing for fluorescent measurement of activity. This cell line has been used to screen the Tox21 10K compound library and to identify compounds that induce the NFkB pathway activity.
Tox21 Assay Protocol Summary:
NFkB-bla ME-180 cells were dispensed at 2,000 cells/6 uL of assay medium per well into black wall/clear-bottom 1536-well plates using a Multidrop Combi (ThermoFisher Scientific, Waltham, MA) dispenser. After the assay plates were incubated at 37 C and 5% CO2 for an overnight, 23 nL of compounds dissolved in DMSO, positive controls or DMSO only was transferred to the assay plate by a Pintool station (Kalypsys, San Diego, CA). The assay plates were incubated at 37 C and 5% CO2 for 5 hr. One uL of LiveBLAzer B/G FRET substrate (Life Technologies) was added using a Flying Reagent Dispenser (Aurora Discovery, San Diego, CA) and the plates were incubated at room temperature for 1.5 hr. Fluorescence intensity (405 nm excitation, 460 nm and 530 nm emissions) was measured using an Envision plate reader (PerkinElmer, Shelton, CT).
For `Cc1ccccc1C(OCCN(C)C)c1ccccc1` (stereo not given), the outcome was “inactive”. In the case of `O=C(C1CCCCC1)N1CC(=O)N2CCc3ccccc3C2C1` (stereo not given), the outcome is reported as “inactive”. In the case of `NC(N)=NC(=O)c1nc(Cl)c(N)nc1N`, the outcome is reported as “inactive”. For `Cc1ccc(S(=O)(=O)NC(=O)NN2CCCCCC2)cc1`, the outcome was “inactive”. In the case of `Nc1ccn([C@H]2CC[C@@H](CO)O2)c(=O)n1`, the outcome is reported as “inactive”. With `CNC[C@H](O)c1cccc(O)c1` the outcome was “inactive”. In the case of `O=C(O)CS`, the outcome is reported as “inactive”. For `COc1ccc2[nH]cc(CCNC(C)=O)c2c1`, the outcome was “inactive”. In the case of `C1N2CN3CN1CN(C2)C3`, the outcome is reported as “inactive”. For `O=C1CN(/N=C/c2ccc([N+](=O)[O-])o2)C(=O)N1`, the outcome was “inactive”. In the case of `Cn1c(=O)c2[nH]cnc2n(C)c1=O`, the outcome is reported as “inactive”. In the case of `CCCN(CCC)S(=O)(=O)c1ccc(C(=O)O)cc1`, the outcome is reported as “inactive”. With `CCCCOC(=O)CC(CC(=O)OCCCC)(OC(C)=O)C(=O)OCCCC` the outcome was “inactive”. In the case of `Cc1noc(NS(=O)(=O)c2ccc(N)cc2)c1C`, the outcome is reported as “inactive”. For `CCC1(c2ccccc2)C(=O)NCNC1=O`, the outcome was “inactive”. In the case of `O=C1NC(=O)c2ccccc21`, the outcome is reported as “inactive”. With `O=C(O)c1[nH]n(-c2ccc(S(=O)(=O)O)cc2)c(=O)c1N=Nc1ccc(S(=O)(=O)O)cc1` the outcome was “inactive”. With `NC(N)=O` the outcome was “inactive”. In the case of `CC(C)[C@@H]1CC[C@@H](C)C[C@H]1O`, the outcome is reported as “inactive”. In the case of `Nc1ccc(C(=O)O)cc1`, the outcome is reported as “inactive”. In the case of `OC(Cn1cncn1)(Cn1cncn1)c1ccc(F)cc1F`, the outcome is reported as “inactive”. In the case of `c1ccc2[nH]ccc2c1`, the outcome is reported as “inactive”. In the case of `NC(=O)NC1NC(=O)NC1=O` (stereo not given), the outcome is reported as “inactive”. With `Oc1ccc(/C=C/c2cc(O)cc(O)c2)cc1` the outcome was “inactive”. With `CCCCC1C(=O)N(c2ccccc2)N(c2ccccc2)C1=O` the outcome was “inactive”. With `O=S(=O)(O)NC1CCCCC1` the outcome was “inactive”. In the case of `O=C(c1ccccc1)c1ccccc1`, the outcome is reported as “inactive”. With `CC1(C)[C@@H]2CC[C@@]1(C)C(=O)C2` the outcome was “inactive”. In the case of `Cn1cc[nH]c1=S`, the outcome is reported as “inactive”. With `NC(=O)c1ccccc1O` the outcome was “inactive”. With `O=C(O)CCCCCCCC(=O)O` the outcome was “inactive”. In the case of `CC(O)CN(CCN(CC(C)O)CC(C)O)CC(C)O` (stereo not given), the outcome is reported as “inactive”. For `C/C=C/c1ccc(OC)cc1`, the outcome was “inactive”. With `Cc1cc(=O)[nH]c(=S)[nH]1` the outcome was “inactive”. With `COc1c2occc2cc2ccc(=O)oc12` the outcome was “inactive”. With `Cc1ccc(C)c(OCCCC(C)(C)C(=O)O)c1` the outcome was “inactive”. In the case of `CCCCC(CC)COC(=O)/C=C/c1ccc(OC)cc1` (stereo not given), the outcome is reported as “inactive”. In the case of `O=c1ccc2ccccc2o1`, the outcome is reported as “inactive”. In the case of `O=C(O)c1cc(N=Nc2ccc(S(=O)(=O)Nc3ccccn3)cc2)ccc1O`, the outcome is reported as “inactive”. With `O=NO` the outcome was “inactive”.

From PubChem BioAssay (Tox21)
